Whole data set: some 33,000 sequences, median “E-score (-0.5 to 0.5)” near -0.032, cut for the highest 2% near 0.36. The list comes from a sample in which the highest values are over-represented; it also holds similar and randomly drawn sequences.
Target: T1, Sko1 (UniProt Q02100)
T1 sequence: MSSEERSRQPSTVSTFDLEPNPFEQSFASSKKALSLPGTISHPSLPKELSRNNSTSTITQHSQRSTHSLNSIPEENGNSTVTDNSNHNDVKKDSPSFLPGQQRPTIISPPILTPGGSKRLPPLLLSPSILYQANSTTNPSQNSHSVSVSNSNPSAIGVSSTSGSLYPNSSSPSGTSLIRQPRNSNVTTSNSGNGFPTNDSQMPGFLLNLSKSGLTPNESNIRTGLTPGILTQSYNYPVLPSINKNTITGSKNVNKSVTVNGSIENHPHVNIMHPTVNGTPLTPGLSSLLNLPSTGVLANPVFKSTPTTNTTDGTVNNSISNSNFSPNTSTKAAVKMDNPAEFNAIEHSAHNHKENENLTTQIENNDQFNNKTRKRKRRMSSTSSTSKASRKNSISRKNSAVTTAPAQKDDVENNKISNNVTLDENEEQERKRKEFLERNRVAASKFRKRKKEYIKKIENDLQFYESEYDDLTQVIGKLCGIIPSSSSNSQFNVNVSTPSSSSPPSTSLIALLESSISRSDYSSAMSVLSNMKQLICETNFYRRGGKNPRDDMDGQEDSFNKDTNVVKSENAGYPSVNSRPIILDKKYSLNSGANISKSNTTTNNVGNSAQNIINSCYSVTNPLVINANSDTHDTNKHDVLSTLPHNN
Test: PBM E-score (8-mer binding enrichment) (E-score (-0.5 to 0.5)); higher = stronger / more preferred TF binding
Conditions: protein concentration: 200 nM; construct: GST-full length
Procedure: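 Universal 'all 10-mer' protein binding microarrays (Agilent AMADID 015681) probed with GST-tagged S. cerevisiae TFs (full-length or DBD) made by in vitro transcription/translation (PURExpress), about 100-200 nM. Bound TF was detected with fluorescent anti-GST. Each ungapped 8-mer (which stands for itself and its reverse complement) is scored by the PBM enrichment score (E-score), a modified Wilcoxon-Mann-Whitney statistic from -0.5 to +0.5, computed with the Universal PBM Analysis Suite. Scale: above 0.35 generally sequence-specific binding.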

Sequence	PBM E-score
CAGATCTC	-0.196
TGACGAAA	0.463
ATGACGAC	0.466
ATCGTAAA	0.32
ATTACGGC	0.303
ACGCCAAG	-0.0349
AGGTAGTG	-0.0666
AGTAAACA	0.0928
CAGTTCAG	-0.112
TCGACGCA	0.0313
AACGACGT	0.411
AGTCCGTA	-0.218
CCGTGTTA	-0.0886
ATCGCGTA	0.326
ACATGGTA	0.00395
CCGTGTGA	-0.0471
CCGTCGTA	0.11
CTATCATC	0.0137
CAAGTACC	-0.0542
TAATGAAA	0.24
CCGTAGGC	-0.293
CCGTTATA	0.0635
GAAAGTGC	-0.11
CCGTAGAG	-0.258
ACTAAGTA	0.0919

Sequence	PBM E-score
GGGTCATA	-0.0307
GCGACGGA	-0.237
GACGTGAA	0.358
ATCCACCG	-0.0573
ACACGTGG	0.356
AACTACGT	0.455
TGTCATAA	0.325
CGCGCTGC	-0.147
ACGTAAGG	0.464
CATTGTTA	0.108
CTGACGGC	-0.167
AATGAGTA	0.178
AGTGACGC	0.416
TAATTCTA	0.227
GGACTCGA	-0.342
ATTTAGTA	0.25
AGTACGTA	0.474
CCTACAGG	-0.365
CATGACTA	0.0134
AGCGTACA	0.0563
ATGTAATC	0.313
AACGTATC	0.353
CTGCCCGC	-0.0733
AATGAGCG	0.0936
CTTCGAAG	-0.208

Sequence	PBM E-score
ACCGCTTA	-0.00218
CCGTAGCA	-0.064
GCCAGCAA	-0.205
GGCGCGAA	-0.151
ATAAGGAG	-0.159
GTAATCTA	0.394
AAGATATT	0.0367
CACAGTGC	-0.182
TATCATCA	0.272
AAGTACGA	0.201
GATTACAC	0.0868
CCTAACGC	0.0788
ACGTATCA	0.438
CTGATCCC	-0.269
GGTCTCCA	-0.19
ATGACGAA	0.488
TTACGCAA	0.466
CGTAATAA	0.434
AATGCGTC	0.185
GCCAGTGA	-0.0654
ATACGAAT	0.286
CATGCGTC	0.161
ACGTCGTG	0.361
CTAACGTC	0.338
GGTCAAAA	0.096

Sequence	PBM E-score
ATTGTGCA	0.076
ACGATGTA	0.226
ACGCAACG	0.377
ATTACGCG	0.431
AGCATAGA	-0.0737
GAACGTCA	0.456
CTTCGCGC	0.217
GAATCATC	0.0732
ATAACGGG	0.00173
CAATAGTC	-0.085
AATAAGCT	0.0887
CGTGCGCA	0.205
ACACGTGC	0.346
AGAAGCAT	-0.0822
CAGTAAGA	0.0474
ACGTTATA	0.426
CCGCGTCC	-0.00078
ACGTATTG	0.464
ATAAGACG	0.115
GTACGCAA	0.399
ATAATTTA	0.222
CAAGAGCA	-0.0878
GCGTAGTA	0.279
AGACGTAT	0.441
CCGACTGA	-0.162

Sequence	PBM E-score
ATACGAAA	0.346
CTCACGTC	0.278
AACGTACG	0.398
AGACGTGA	0.312
GACATCAA	0.275
CCGTTTAA	-0.0451
ACACCTAC	-0.0103
CACGCGTA	0.311
GCGTGTAC	0.227
AAGCATAG	-0.128
CACGTCTG	0.23
ACGACGAC	0.00819
CACGTAGC	0.364
AGCGTAAC	0.266
CCGTATCC	-0.133
GAACGTTA	0.18
TACCATCA	-0.0837
CGACGTAA	0.472
GAGAACCA	-0.127
AGACTACA	-0.158
GTAACCTA	0.192
ATTGCGTC	0.414
CCACGTGA	0.339
GCGTACGC	0.269
AAACCTAG	-0.0586

Sequence	PBM E-score
GATAGTCC	-0.141
AGAATGAC	0.377
ACATGACT	-0.0468
CATCATAA	0.299
ATTGCGTA	0.472
GAGCAGGA	-0.112
AAACGCAA	0.335
CCGTAAGG	-0.15
GGCCCTAA	-0.259
CGTGACGC	0.422
AGGTATGC	0.118
TAATTCGA	0.198
AAAAGAAT	0.115
ACCAAGCT	0.0443
ACACGGAG	-0.13
GACACTTA	-0.00276
ATACATCC	0.0616
TCACAACA	0.251
AGCTCTTA	0.0315
ACGTCGTA	0.399
AAAACCGG	-0.128
AAGGCACG	0.132
ACGCAACT	0.355
ACTGACGA	0.364
GATCGTCA	0.321

Sequence	PBM E-score
AAGCTACG	0.251
AAGGGAGG	-0.244
AAATGATT	0.263
TATCGCCA	0.0834
AAGTGTAG	0.0389
CCGTAACG	-0.103
TCGTGTAA	0.116
CAATGATG	0.381
GACGTATC	0.422
AGCAAAAC	0.0756
AGGTACCT	-0.19
CAAGTCGC	-0.173
CCGTTTTC	0.0601
CATATTAG	0.203
ACCGTCCG	-0.304
GCTAGCCC	-0.26
CACGCACG	0.204
ATGTGACA	0.169
AGCTATAT	0.172
CCTATAGG	-0.205
GTTGCACA	0.0444
AGCACGTA	0.406
CCGTCAAC	-0.0749

From the supplement of paper PMC3334620
